According to PubChem BioAssay (NCI):
Compounds without any hit were thinned out: in the full panel of roughly 83,000, 20% have a hit.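 Treatment: one concentration, 48 hours, 96-well format. Scoring: percent growth, with anything below 10 considered active.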 A number with no mark means an inactive call. Active and inactive are the calls of the source.

test system: SK-MEL-28 melanoma; assay: NCI-60 one-dose screen, 48 h (100 = growth as untreated, 0 = no growth, -100 = all killed); details: 10 µM unless noted

Going from `Cc1ccc2c(c1)C(=O)/C(=C/c1ccc(OCC(=O)c3ccccc3)cc1)O2` to `Cc1ccc(/C=C2\Oc3cc(OCC(=O)c4ccc(Cl)cc4)ccc3C2=O)cc1`, the growth falls from 112% to 48.4%.

Compared with `O=C1C2CC=CCC2C(=O)N1CNc1ccc(Cl)cc1` (centres undefined), `CC(=O)CC(C)(C)c1ccc(Cl)cc1` is higher in growth: 109% for the first, 115% for the second.

Going from `O=C1C[C@H](Sc2nc(-c3ccc(F)cc3)cc(C(F)(F)F)n2)[C@H]2CO[C@@H]1O2` to `CNC(=O)c1cc(Oc2ccc3nc(NC(=O)Nc4ccc(CN5CCOCC5)c(C(F)(F)F)c4)sc3c2)ccn1`, the growth falls from 105% to 25.1%.

Compared with `CCN(CC)CCCNc1cccc2c(SCc3ccccc3)ccnc12`, `CCCCN(CCCC)CCC(C)(O)c1cc2ccccc2c2ccccc12` (centres undefined) is higher in growth: 108% for the first, 121% for the second.

Compared with `Cc1cc(=O)oc2cc(Oc3nc(-c4cccs4)cn4c(-c5cccs5)cnc34)ccc12`, `COc1ccc(OCC(=O)Nc2ccc(-c3nc4ccccc4s3)cc2C)cc1` is higher in growth: 23.9% for the first, 107% for the second.

Going from `CCCCN(CCCC)Cc1c(C)[nH]c2cc(OC)ccc2c1=O` to `CCCCN(CC)CCCCCCCCCCN1CCCc2cc(OC)ccc21`, the growth rises from 112% to 119%.

Going from `CCCCCCCCCCCCCC1=NCCN1CCO` to `Cc1ccc(SCN2CCN(c3cccc(Cl)c3)CC2)cc1`, the growth rises from 115% to 120%.

First: N#Cc1ccc(NC(=O)Nc2ccc(Cc3ccc(NC(=O)Nc4ccc(C#N)cc4)cc3)cc2)cc1
Second: O=C1/C(=C\c2cn(C(=O)c3ccc(Cl)cc3)c3ccccc23)c2ccccc2N1c1c(Cl)cccc1Cl
The growth of the first is lower: 36.7% for the first, 113% for the second.

First: Clc1nc(Cl)c2c3c(sc2n1)CCCC3
Second: O=C1Nc2c(ccc(Cl)c2Cl)/C1=C/c1cc(Br)c(O)c(Br)c1
The growth of the first is lower: 55.1% for the first, 58.3% for the second.

Going from `CCN(CC)c1ccc(/C=C/C2=[N+](C)c3ccccc3C2(C)C)cc1` to `CCN(CC)c1ccc(CNc2cc(C)nc3ccc(OC)cc23)cc1`, the growth rises from 42.9% to 96.6%.

Compared with `COc1cc(-c2nc3ccccc3s2)ccc1NC(=O)COc1ccc(Cl)cc1`, `CN(C)c1ccc(/C=C(\C#N)c2nc3ccccc3s2)cc1` is higher in growth: 58.6% for the first, 119% for the second.

Going from `O=c1c(/C=C/c2ccco2)nnc(SCCN2CCOCC2)n1/N=C/c1ccc([N+](=O)[O-])cc1` to `CC1CN(Cc2ccco2)C(=S)N(c2ccccc2)C1=O` (centres undefined), the growth falls from 104% to 102%.

First: COC1=CC(=O)C(OC)=C(OC)C1=O
Second: Cn1c2ccccc2c2c3c(c4c5ccccc5[nH]c4c21)C(=O)N(N)C3=O
The growth of the first is higher: 98.6% for the first, 66.5% for the second.

First: CN(CC(=O)N(Cc1ccc(C2CCCCC2)cc1)c1ccc(C(=O)NO)cc1)S(=O)(=O)c1c(F)c(F)c(F)c(F)c1F
Second: C=C1CC[C@@H]2[C@](C)(COC(C)=O)[C@H](OC(C)=O)CC[C@@]2(C)[C@@H]1CC(NCc1ccc(F)cc1)C1=CCOC1=O (some centres undefined)
The growth of the first is higher: 86.8% for the first, 77.8% for the second.

Compared with `Oc1ccccc1N=Cc1c(O)ccc2ccccc12`, `O=[N+]([O-])c1c(F)cccc1Nc1cccc(F)c1` is higher in growth: 113% for the first, 118% for the second.

Going from `c1ccc(CSc2ncnc3nc[nH]c23)nc1` to `CSc1[nH]c2ncnc(N)c2c1C#N`, the growth falls from 128% to 120%.

`O=C(O)c1cccnc1Br` was tested, and the growth was 112%.

In the case of `CCN1CCN(Cc2ccc(NC(=O)Nc3nc4ccc(Oc5ccnc(C(=O)NC)c5)cc4s3)cc2C(F)(F)F)CC1`, the growth is reported as -85.2% (active).
With `CCN(CC)CC(O)CNc1c2ccc([N+](=O)[O-])cc2nc2cc(OC)c(OC)cc12` (centres undefined) the growth was -11.9% (active).
`C=CC[N+]1(CC)CCN=C1CCCCCCCCCCCCCCCCC` (centres undefined) was tested, and the growth was -76.1% (active).
`OC(c1cc(-c2ccccc2)nc2ccc(Cl)cc12)C1CCCCN1` (centres undefined) was tested, and the growth was -76.9% (active).
For `CCN(CC)Cc1cc(Nc2c3ccccc3nc3cc(Cl)ccc23)ccc1O`, the growth was -79.3% (active).
In the case of `COc1ccc(-c2cn3c(-c4ccc(OC)cc4)cnc3c(Oc3ccc4c(C)cc(=O)oc4c3)n2)cc1`, the growth is reported as -17.4% (active).
